Test results: PubChem BioAssay (Tox21)
Inconclusive results are not listed. Unmarked numbers belong to inactive results. Calls follow the shape of the dose curve; as a rule, active = well fitted cell-killing curve with a large enough effect in the repeat runs; inconclusive = weak or mixed curves, or effect the other way; inactive = no such curve, though single readings can be large or run the other way.

assay: qHTS assay for small molecule activators of the heat shock response signaling pathway - cell viability counter screen (AID 743209); details: HSE-bla HeLa viability, CellTiter-Glo luminescence, 5 h; series mostly up to 62.6 µM; activity change, negative = cytotoxicity: at the top concentration; also: nearly all actives have a fitted effect of over 50% in size
Source text: U.S. Tox21 Program National Center for Advancing Translational Sciences [NCATS] NIH Chemical Genomics Center [NCGC] U.S. Environmental Protection Agency [EPA] National Institutes of Environmental Health Sciences [NIEHS] National Toxicology Program [NTP] U.S. Food and Drug Administration [FDA] Tox21 Assay Overview: Various chemicals, environmental and physiological stress conditions may lead to the activation of heat shock response/ unfolded protein response (HSR/UPR). There are three heat shock transcription factors (HSFs) (HSF-1, -2, and -4) mediating transcriptional regulation of the human HSR. To identify the compounds that activate HSR signaling, HSE-bla HeLa cell line (Invitrogen, Carlsbad, CA, USA) containing a beta-lactamase reporter gene under the control of the heat shock response elements was used to screen Tox21 10K compound library. The cytotoxicity of the Tox21 compound library against the HSE-bla HeLa cell line was tested in parallel by measuring the cell viability using CellTiter-Glo assay (Promega, Madison, WI) in the same wells.
Tox21 Assay Protocol Summary: The CellSensor HSE-bla HeLa cells (Invitrogen, Carlsbad, CA, USA) were dispensed at 1500 cells/6uL/well into 1536-well black wall/clear bottom plates using a Multidrop combi (Thermo Fisher Scientific, Waltham, MA) dispenser. After the assay plates were incubated at 37 C and 5% CO2 overnight, 23 nL of compounds dissolved in DMSO, positive controls or DMSO only was transferred to the assay plate by a Pintool station (Kalypsys, San Diego, CA). The plates were incubated at 37 C for 5 h. After 1 uL of LiveBLAzerTM B/G FRET substrate was added using a Flying Reagent Dispenser (FRD, Beckman Coulter, Indianapolis, IN, USA), the plates were incubated at room temperature for 2.5 h, and fluorescence intensity was measured by an Envision plate reader (PerkinElmer, Shelton, CT). For cell viability readout that measures cytotoxicity, 3 ul/well of CellTiter-Glo reagent was added into the assay plates using a FRD. After 30 min incubation at room temperature, the luminescence intensity in the plates was measured using a ViewLux (PerkinElmer) plate reader.
% is scaled to controls: 0 for no effect and ±100 for the full control effect.

| Structure (SMILES) | activity change, negative = cytotoxicity |
| --- | --- |
| CCOC(=O)CN1CCCC1=O | 8.84% |
| COC(C)(C)CC(C)=O | 0.625% |
| CCC(C)c1nccnc1OC (stereo not given) | 4.69% |
| CC(O)C(CO)C(C)O (stereo not given) | 2.56% [at 81.1 µM] |
| CCC(C)SSC(C)CC (stereo not given) | 0.128% |
| N=C(N)N1CCc2ccccc2C1 | 14.1% [at 5.95 µM] |
| O=C(O)P(=O)(O)O | 2.55% |
| CCC(=O)OCCOc1ccccc1 | -11.1% |
| O=C(c1ccccc1)c1cccc(O)c1 | -11.5% [at 81.1 µM] |
| Cc1ccc2cccnc2c1 | 2.8% |
| C=CCCCCCCCCOC(C)=O | 5.98% |
| CCO[Si](CC(C)C)(OCC)OCC | -1.39% |
| C=CC(C)(CCC=C(C)C)OC(=O)C(C)C (stereo not given) | -19.5% |
| COc1cc(NS(=O)(=O)c2ccc(N)cc2)ncn1 | 2.4% |
| O=C(O)Cc1ccccc1Oc1ccc(Cl)cc1Cl | -17.6% |
| Cc1cccc(N)n1 | 9.27% [at 81.1 µM] |
| CCCC(=O)C(CC)Sc1ccoc1C (stereo not given) | -0.139% |
| N#Cc1cc(NC(=O)C(=O)O)c(Cl)c(NC(=O)C(=O)O)c1 | 5.54% |
| CCCCCCCCCCCC(C)=O | 2.74% |
| COC(=O)c1ccc(NC(C)=O)cc1OC | -4.9% |

| Structure (SMILES) | activity change, negative = cytotoxicity |
| --- | --- |
| CNC(=O)c1c(I)c(NC(C)=O)c(I)c(C(=O)O)c1I | 2.61% |
| CCCCCCC(O)CO (stereo not given) | 5.44% |
| O=C1Nc2ccccc2C1=O | 1.36% |
| CCCCCCCCCCCCCCCC(=O)OC | 9.32% [at 29.1 µM] |
| C[n+]1ccccc1/C=N/O | -3.01% |
| CC(=O)Nc1ccc(OCCOCCOc2ccc(NC(C)=O)cc2)cc1 | 0.209% |
| O=C1CC2(CCCC2)CC(=O)N1CCNCC1COc2ccccc2O1 (stereo not given) | -7.81% |
| CCCCCCCCCCCCCC(=O)OCC | -5.53% |
| CCCCC(O)/C=C(C)/C=C/C=C/C(=O)N1CCCC1=O (stereo not given) | -25.7% |
| CC(=O)Nc1ccc(S(=O)(=O)Nc2cc(C)on2)cc1 | -0.727% |
| O=C(OOC(=O)c1ccccc1)c1ccccc1 | -8.8% |
| CC1(C)C(=O)C(C)(C)C1=O | 1.97% |
| CC(C)(C)C(=O)CC(=O)C(C)(C)C | 10.7% [at 81.1 µM] |
| CN(C)CCc1c[nH]c2ccc(CS(=O)(=O)N3CCCC3)cc12 | 4.09% |
| CC[C@@]1(c2ccccc2)NC(=O)N(C)C1=O | 9.56% |
| CCCCCCCCCCCCCCCCN(C)C | -2.6% [at 5.95 µM] |
| COc1ccc(Cl)cc1C | 4.69% [at 81.1 µM] |
| CN(C)c1cc(NC(=O)CNC(C)(C)C)c(O)c2c1C[C@H]1C[C@H]3[C@H](N(C)C)C(=O)C(C(N)=O)=C(O)[C@@]3(O)C(=O)C1=C2O | 3.24% |
| c1coc(Cn2cccc2)c1 | 3.9% |
| CCOC(=O)CC(C(C)=O)C(C)=O | 2.35% |
